# Source: PubChem BioAssay
# Inconclusive results are not listed. The source made the active and inactive calls.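 Rule for the calls, unless noted: active = growth inhibition above 25% in both replicates, a cutoff set 3 SD above the mean; inconclusive = above 25% in only one replicate; inactive = the rest.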
# Legend:
# [1] = Her2 expression decrease, cell viability multiplex – SKBR3 breast tumor cells, AlphaScreen, ATP viability, primary screen (AID 461;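 active = Her2 level under about 52% in both replicate screens, with viability over 70% of control, limit read from the data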;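 for Her2 level: lower value means less Her2 protein in the cells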;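 for viability: percent of carrier control wells set as 100% viability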); details: SKBR3 Her2 protein level, 18-24 h, measured here: SKBR3 viability, ATP luminescence, at 10 µM
# [2] = molecular target: Receptor tyrosine-protein kinase erbB-2 (Homo sapiens) (UniProt P04626); experiment: as above; details: 18-24 h, at 10 µM, stronger effect = lower value
# Receptor tyrosine-protein kinase erbB-2 (Homo sapiens), sequence (P04626 whole entry, looked up): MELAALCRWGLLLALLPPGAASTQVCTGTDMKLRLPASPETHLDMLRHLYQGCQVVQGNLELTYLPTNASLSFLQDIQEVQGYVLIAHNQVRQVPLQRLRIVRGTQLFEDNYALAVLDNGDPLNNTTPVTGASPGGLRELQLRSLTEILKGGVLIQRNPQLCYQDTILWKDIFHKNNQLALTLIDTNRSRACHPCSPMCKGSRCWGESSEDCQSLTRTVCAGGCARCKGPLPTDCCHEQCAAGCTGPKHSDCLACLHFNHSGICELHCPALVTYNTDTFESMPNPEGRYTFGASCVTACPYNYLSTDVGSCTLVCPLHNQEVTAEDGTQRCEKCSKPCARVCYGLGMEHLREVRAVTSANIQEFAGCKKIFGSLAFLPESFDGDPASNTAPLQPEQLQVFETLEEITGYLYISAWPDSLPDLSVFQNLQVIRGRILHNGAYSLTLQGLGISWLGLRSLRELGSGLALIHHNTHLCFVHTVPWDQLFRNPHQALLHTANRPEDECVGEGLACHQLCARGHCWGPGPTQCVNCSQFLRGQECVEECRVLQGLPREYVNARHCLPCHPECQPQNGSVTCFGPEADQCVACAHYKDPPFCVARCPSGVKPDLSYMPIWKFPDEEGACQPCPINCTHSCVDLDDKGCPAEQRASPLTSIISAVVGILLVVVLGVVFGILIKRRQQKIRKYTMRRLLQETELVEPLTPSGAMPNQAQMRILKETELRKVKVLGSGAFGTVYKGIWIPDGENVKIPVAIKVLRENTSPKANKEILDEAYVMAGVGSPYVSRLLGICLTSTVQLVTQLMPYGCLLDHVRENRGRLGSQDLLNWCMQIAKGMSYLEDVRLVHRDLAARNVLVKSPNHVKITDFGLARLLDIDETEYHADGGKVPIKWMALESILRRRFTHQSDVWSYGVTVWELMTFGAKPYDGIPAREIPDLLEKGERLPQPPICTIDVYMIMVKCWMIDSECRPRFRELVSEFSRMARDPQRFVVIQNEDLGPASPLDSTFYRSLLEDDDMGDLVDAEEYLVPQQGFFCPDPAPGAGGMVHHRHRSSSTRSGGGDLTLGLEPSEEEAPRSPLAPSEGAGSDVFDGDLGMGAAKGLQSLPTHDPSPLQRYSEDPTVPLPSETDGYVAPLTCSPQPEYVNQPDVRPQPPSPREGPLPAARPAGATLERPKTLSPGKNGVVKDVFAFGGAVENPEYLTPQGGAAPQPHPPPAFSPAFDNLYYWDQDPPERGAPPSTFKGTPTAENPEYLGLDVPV
# [3] = reduced viability of SK-BR-3 breast cancer cells – cell-based, 24 h, human, pilot screen (AID 572;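 active = viability at or below 10% of carrier control in both of two separate runs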;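 note: compound exposure lasted between 18 and 24 h rather than exactly 24 h; 100% = carrier-treated control wells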); details: SK-BR-3 viability, CellTiter-Glo luminescence, at 10 µM, stronger effect = lower value
# [4] = HUVEC growth inhibition – cell-based, human, primary screen (AID 575;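 active = viability at or below 30% in both replicate assays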;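 note: 100% = median of untreated cell wells with 0.1% DMSO on each plate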); details: HUVEC proliferation, CellTiter-Glo luminescence, 72 h; at 10 µM; stronger effect = lower value
# [5] = H69AR cell proliferation blockers – human, duplicate replicates, primary screen (AID 580;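 active = viability at or under a set limit in both replicates, limit being median viability minus 3 SD, cut at about 48% in these data, passing the limit was not always enough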;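 note: 100% = mean luminescence of untreated wells and 0% = no signal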); details: H69AR lung tumor cells viability, ATP luminescence, 72 h; at 10 µM; stronger effect = lower value
# [6] = MRP1 drug-resistance reversers in H69AR cells – cell-based, doxorubicin co-treatment, pilot screen (AID 601;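 active = viability loss from added drug above about 55%, and viability with drug at most 40%, in both replicates, limit read from the data, passing the limit was not always enough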); details: CellTiter-Glo, 72 h, at 10 µM; for differential viability (reversal): stronger effect = higher value
# [7] = yeast transport mutant growth inhibition pilot in 384-well plates, post-Golgi transport modulator project (AID 636; in the data active = inhibition above about 31%); details: absorbance 615 nm, about 18 h, stronger effect = higher value
# [8] = growth suppression of yeast trafficking mutant, preliminary HTS, modulators of trafficking downstream of Golgi apparatus project, 1536-format plate, OD 615 nm (AID 637; in the data active = inhibition above about 30%); details: yeast transport mutant growth, absorbance 615 nm, 18 h; stronger effect = higher value
# [9] = S. cerevisiae growth inhibition in permissive medium (OD615), pilot counter-assay for S. cerevisiae lifespan shortening project, permissive growth control (AID 705); details: OD615, 24 h, at 10 µM, stronger effect = higher value
# [10] = S. cerevisiae growth inhibition in restrictive medium, OD615, pilot screen, restrictive growth control, yeast lifespan reduction project (AID 706;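 active = growth inhibition above a set limit, 3 SD over mean compound inhibition, in both replicates, cut at about 43% in these data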;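 note: modified DeaD lifespan yeast strain shifted to restrictive glucose medium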); details: OD615, 48 h, at 10 µM, stronger effect = higher value
# [11] = doxorubicin toxicity protection in MRP-1 cells – H69AR cells, CellTiter-Glo, duplicate, MRP-1 activator project, pilot screen (AID 807;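 active = viability increase at or above a cutoff of the median across tested compounds plus 3 SD, cut at about 8.5% in these data, passing the limit was not always enough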;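 note: compound pretreatment 18-22 h then 72 h combined with doxorubicin; 0% = doxorubicin alone and 100% = vehicle without doxorubicin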); details: H69AR viability with doxorubicin, CellTiter-Glo luminescence; at 10 µM; stronger effect = higher value
# [12] = viability of HCT116 without oncogenic beta-catenin – human colon tumor cells, pilot screen (AID 823;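 active = cell viability at or below a set limit in both duplicate runs, the limit being the all-compound median minus 4 SD, cut at about 23% in these data, passing the limit was not always enough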;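 note: 0% = wells killed by 20 µM Hyamine and 100% = untreated DMSO cell wells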); details: HCT116 beta-catenin knockout viability, CellTiter-Glo, 60 h; at 10 µM; stronger effect = lower value
# [13] = viability of PTEN-null HCT116 cells – cell-based, HCT116 clonal line, CellTiter-Glo, pilot screen (AID 824;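 active = viability at or below 27.92% in each of two runs, the all-compound median minus 4 SD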;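 note: 0% = 20 µM Hyamine control and 100% = vehicle cell control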); details: HCT116 PTEN-deleted viability, 60 h, at 10 µM, stronger effect = lower value
# [14] = RAM pathway blockade in budding yeast – dse1pr::URA3 reporter, 5-FOA selection, pilot screen (AID 869;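 active = inhibition over a set limit, the all-compound mean plus 3 SD, in both replicate runs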;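 note: 0% = DMSO wells with no growth and 100% = 10 µM 1-NA-PP1 with full growth; RAM network block rescues cells from 5-FOA so hits raise OD615 growth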); details: S. cerevisiae dse1pr::URA3 5-FOA growth, OD615, 2 d; at 10 µM; stronger effect = higher value; strain carries analog-sensitive mutant Cbk1 kinase
# [15] = RAM signaling pathway blockade in yeast – S. cerevisiae, Pdr1DBD-CYC8 efflux-inhibited sensitized strain, primary screen (AID 1298;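 active = RAM network inhibition above 8.4% in each of two replicates, 3 SD over the compound average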;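 note: 0% = DMSO untreated cells without growth and 100% = 10 µM 1-NA-PP1 full growth; higher means more yeast growth rescued from 5-FOA killing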); details: S. cerevisiae cbk1-as DSE1-URA3 strain, 5-FOA growth OD615, 2 d; at 50 µM; stronger effect = higher value
# [16] = H69AR cells + 2 uM doxorubicin, measured here: viability with 2 uM doxorubicin, stronger effect = lower value
# [17] = H69AR cells, compound alone cytotoxicity
Structure (SMILES),viability [1] [%],Her2 level [2],viability [3],viability [4],viability [5],differential viability (reversal) ([6]; H69AR cells + 2 uM doxorubicin),"viability [6, 16] [%]","viability [6, 17] [%]",inhibition [7],inhibition [8],growth inhibition [9],growth inhibition [10],viability increase [11],viability [12],viability [13],inhibition [14],RAM network inhibition [15]
COc1ccc(C2CC(c3ccc(C)cc3)Nc3ncnn32)cc1 (stereo not given),106,96.5% (inactive),106% (inactive),105% (inactive),101% (inactive),14.9% (inactive),86.1,101,-0.27% (inactive),3.28% (inactive),2% (inactive),20% (inactive),-0.88% (inactive),104% (inactive),88.7% (inactive),1.41% (inactive),0.05% (inactive)
COc1cccc(C(=O)Nc2cc(C)c3c(=O)oc4ccccc4c3n2)c1,80.5,62.5% (inactive),80.5% (inactive),57.6% (inactive),81.9% (inactive),-19.4% (inactive),101,81.9,-6.53% (inactive),-4.67% (inactive),-1.54% (inactive),-1.12% (inactive),3.07% (inactive),85.2% (inactive),81.7% (inactive),2.74% (inactive),4.69% (inactive)
CN(C)c1cc(NC(=O)CN2CCOCC2)c2ccccc2n1,110,100% (inactive),110% (inactive),90.2% (inactive),85.8% (inactive),0.73% (inactive),85,85.8,-5.47% (inactive),7.17% (inactive),-12.2% (inactive),-11% (inactive),-1.8% (inactive),100% (inactive),99.4% (inactive),-0.365% (inactive),0.06% (inactive)
O=c1c2ccccc2nc2n1CCN2,84,95.5% (inactive),84% (inactive),91.9% (inactive),109% (inactive),26.2% (inactive),83.3,109,-0.93% (inactive),5.16% (inactive),-3.22% (inactive),-1.61% (inactive),0.22% (inactive),101% (inactive),104% (inactive),1.84% (inactive),-0.47% (inactive)
COc1ccc(NC(=O)c2cc(C3CC3)on2)c(OC)c1,96.5,91.5% (inactive),96.5% (inactive),86.7% (inactive),91.2% (inactive),-7.87% (inactive),99.1,91.2,0% (inactive),1.17% (inactive),4.41% (inactive),9.96% (inactive),-1.92% (inactive),101% (inactive),92.2% (inactive),-0.14% (inactive),4.64% (inactive)
Cc1ccc(-c2cc3nc4c(c(=O)n3[nH]2)CCCC4)cc1,105,119% (inactive),105% (inactive),88.7% (inactive),91.9% (inactive),-1.42% (inactive),93.4,91.9,-0.26% (inactive),-10% (inactive),-17% (inactive),-22.5% (inactive),-0.73% (inactive),95.2% (inactive),90.4% (inactive),2.7% (inactive),5.06% (inactive)
CCOC(=O)Cn1c(CCC(=O)O)ccc1-c1ccc(F)cc1,99,101% (inactive),99% (inactive),106% (inactive),84.3% (inactive),-8.34% (inactive),92.6,84.3,-5.6% (inactive),3.33% (inactive),-9.79% (inactive),-2.42% (inactive),-2.3% (inactive),102% (inactive),101% (inactive),0.72% (inactive),2.74% (inactive)
CCOC(=O)Cn1ncc(-c2ccccc2)c1N,101,72% (inactive),101% (inactive),102% (inactive),93% (inactive),7.02% (inactive),86,93,-7.95% (inactive),-1.43% (inactive),2.3% (inactive),-2.13% (inactive),0.83% (inactive),100% (inactive),94.5% (inactive),1.83% (inactive),2.21% (inactive)
CCOC(=O)N1CCN(C(=O)CSc2nnc(-c3cccc(Cl)c3)o2)CC1,82.5,96.5% (inactive),82.5% (inactive),86.1% (inactive),93.9% (inactive),7.46% (inactive),86.4,93.9,0.13% (inactive),-2.95% (inactive),-6.25% (inactive),-10.5% (inactive),-0.22% (inactive),105% (inactive),100% (inactive),2.61% (inactive),2.71% (inactive)
CCN(CC)CCNC(=O)c1ccc(CS(=O)(=O)c2ccc(Br)cc2)o1,92.5,110% (inactive),92.5% (inactive),100% (inactive),95.9% (inactive),5.79% (inactive),90.1,95.9,-0.26% (inactive),0.17% (inactive),-12.3% (inactive),-17.7% (inactive),-2.1% (inactive),97.1% (inactive),96.5% (inactive),0.92% (inactive),0.74% (inactive)
